Reference: PMC4336329 (PLoS ONE, 2015)
The campaign covered roughly 310,000 compounds. About 2,200 (0.71%) showed an effect of 50% or more. The effect is printed as a negative number. The list comes from a sample in which strong results are over-represented; it also holds similar structures and randomly drawn compounds.

Biological target: human ether-à-go-go-related gene (hERG) potassium channel (human, UniProt Q12809)
Experiment: primary screen, population patch clamp on CHO cells stably expressing hERG; higher = less effect of the substance

Sequence of human ether-à-go-go-related gene (hERG) potassium channel (Q12809 whole entry, looked up): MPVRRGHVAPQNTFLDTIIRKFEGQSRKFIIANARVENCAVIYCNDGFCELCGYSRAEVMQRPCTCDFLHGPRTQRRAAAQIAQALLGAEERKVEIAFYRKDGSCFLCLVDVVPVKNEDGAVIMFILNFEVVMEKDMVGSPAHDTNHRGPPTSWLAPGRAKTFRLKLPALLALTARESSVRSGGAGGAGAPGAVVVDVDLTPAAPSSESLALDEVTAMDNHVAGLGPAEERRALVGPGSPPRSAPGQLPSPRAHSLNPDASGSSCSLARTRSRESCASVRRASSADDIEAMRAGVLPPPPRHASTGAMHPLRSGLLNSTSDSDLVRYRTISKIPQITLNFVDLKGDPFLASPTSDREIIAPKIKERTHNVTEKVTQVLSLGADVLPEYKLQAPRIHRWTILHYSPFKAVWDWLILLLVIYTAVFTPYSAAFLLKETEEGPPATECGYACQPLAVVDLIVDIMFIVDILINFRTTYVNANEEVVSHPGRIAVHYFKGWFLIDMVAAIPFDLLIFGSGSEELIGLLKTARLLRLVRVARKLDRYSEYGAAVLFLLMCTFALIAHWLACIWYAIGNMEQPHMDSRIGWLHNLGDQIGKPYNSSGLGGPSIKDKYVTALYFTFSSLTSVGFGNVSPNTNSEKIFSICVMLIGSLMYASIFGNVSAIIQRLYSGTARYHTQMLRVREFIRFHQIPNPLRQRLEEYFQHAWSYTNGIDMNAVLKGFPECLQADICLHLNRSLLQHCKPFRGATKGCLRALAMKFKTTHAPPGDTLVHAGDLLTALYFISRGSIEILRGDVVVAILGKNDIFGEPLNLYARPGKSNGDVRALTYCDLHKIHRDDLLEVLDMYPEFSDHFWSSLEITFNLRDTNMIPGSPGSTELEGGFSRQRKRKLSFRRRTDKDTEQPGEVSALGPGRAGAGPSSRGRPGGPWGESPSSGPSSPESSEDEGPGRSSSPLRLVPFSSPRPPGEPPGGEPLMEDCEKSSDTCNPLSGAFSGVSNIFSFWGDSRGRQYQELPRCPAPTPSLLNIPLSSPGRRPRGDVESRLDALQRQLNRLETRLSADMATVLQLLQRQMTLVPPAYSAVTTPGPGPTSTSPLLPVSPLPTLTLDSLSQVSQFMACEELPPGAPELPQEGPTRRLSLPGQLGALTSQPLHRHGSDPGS

SMILES | hERG current change (%, negative = inhibition) at 1uM [%]
Cc1ccc(C(=O)N/C(=C/c2ccccc2F)C(=O)NCCCn2ccnc2)cc1 | -22.5
O=C(NCc1ccco1)c1sc(=S)n2c1[nH]c(=O)c1ccccc12 | -4.07
O=C(NCc1ccccc1)c1onc(CSc2ccc(F)cc2)c1C(=O)NCc1ccccc1 | 5.63
O=C(NCc1ccco1)C1CCN(c2nc3ccccc3n2Cc2ccccc2F)CC1 | -62.8
CC(=O)c1ccc(NC(=S)N2CCN(c3cccc(Cl)c3)CC2)cc1 | 12.6
COc1ccc(Nc2nnc(Cc3ccccc3)c(=O)[nH]2)c(OC)c1 | 8.03
COCCCn1c(C(=O)N2CCOCC2)cc2c(=O)n3ccccc3nc21 | 3.13
O=c1[nH]c(=O)n(CCc2ccc(F)cc2)c(O)c1/C=N/N1CCCCC1 | 11.7
CSc1ccc(C(=O)C2CCCN(Cc3cccc4nccnc34)C2)cc1 (stereo not shown) | -82
COc1cc(CCC(=O)OCC(=O)Nc2ccc(C)cc2Cl)cc(OC)c1OC | 15.1
O=C(CN1CCN(c2ccc([N+](=O)[O-])cc2)CC1)c1ccccc1 | -9.94
CN1CSC2=C(C#N)C(c3cccc(OCc4ccccc4)c3)CC(=O)N2C1 (stereo not shown) | 4.22
O=C(c1cc(Br)ccc1Cl)N1CCN(c2ccc(N3CCOCC3)nn2)CC1 | 5.71
CCc1cc2c(NCCO)ncnc2s1 | 14.1
CC(=O)c1ccc2c(c1)OCCOCCOc1ccc(C(C)=O)cc1OCCOCCO2 | -84.8
Cc1cccc(OCC(=O)Nc2ccncc2)c1 | 6.41
O=C(OCC(=O)N1CCCC1)c1c2c(nc3ccccc13)CCCCC2 | 9.48
CCOc1ccccc1NC(=O)C(=O)NCCC1=CCCCC1 | 9.84
COc1ccc(CCN=Cc2c(C)[nH]n(-c3ccc([N+](=O)[O-])cc3)c2=O)cc1OC | 7
Cc1ccc(NC(=O)CN2CCC(NC(=O)c3cccc(F)c3)CC2)cc1C | -13.4

SMILES | hERG current change (%, negative = inhibition) at 1uM [%]
COc1ccccc1C(=O)Nc1nnc(-c2ccco2)s1 | 13.9
CCn1c2ccccc2c2cc(NC(=O)CSc3nnc(-c4cccc(Cl)c4)o3)ccc21 | 9.78
CSc1cccc(NS(=O)(=O)c2ccc(F)cc2)c1 | 7.73
CC(C)=CCN1CCN(Cc2cccn2-c2nccs2)CC1CCO (stereo not shown) | -1.62
CC(C)(C)C(=O)N1CCN(c2ccnc3cc(Cl)ccc23)CC1 | -55.8
CC(=O)Oc1ccc2c3c(c(=O)oc2c1C)CCCC3 | 15.5
Nc1nc(CN2CCN(Cc3ccccc3)CC2)nc(Nc2ccc3c(c2)OCCO3)n1 | -52.3
O=C(CNS(=O)(=O)c1ccc(Br)s1)NCCc1ccc(Cl)cc1 | 16.1
O=C(Nc1ccc(C(F)(F)F)cc1)c1csc(-c2ccncc2)n1 | -2.94
Cc1cc(C)c(CN2CCC(CO)(CCOc3ccccc3)CC2)cc1C | -0.659
CCC(C)C(=O)N[C@@H](c1ccccc1)[C@@H](O)C(=O)O[C@H]1C[C@@]2(O)[C@@H](OC(=O)c3ccccc3)C3[C@](C)(C(=O)[C@H](OC(C)=O)C(=C1C)C2(C)C)[C@@H](O)C[C@H]1OC[C@@]31OC(C)=O (stereo partly shown) | 7.34
O=C(c1ccc2c(c1)OCCO2)C1CCN(C(=O)c2ccc(F)c(F)c2)CC1 | 2.71
CCCCN(C)C(=O)C1CCN(C/C(C)=C/c2ccccc2)CC1.O=C(O)C(=O)O | -54.3
OCC1(Cc2ccc(F)cc2)CCCN(CCc2ccccc2)C1 (stereo not shown) | -0.0287
CCOc1ccc(CCNC(=O)c2cc(C)nc3ccccc23)cc1OCC | -10.6
CC1CCN(C(CNS(=O)(=O)c2ccccc2)c2ccccc2)CC1 (stereo not shown) | 3.61
COc1ccccc1N/C(N)=N/c1nc(C)cc(C)n1 | -2.38
CCOc1ccc(NC(=O)CNC(=O)c2ccc(OC)c(OC)c2)cc1 | 5.55
N=c1c(C(=O)NCC2CCCO2)cc2c(=O)n3ccccc3nc2n1Cc1ccc(F)cc1 (stereo not shown) | -82.7
O=C(CN1CCN(Cc2ccc(Cl)cc2)C1=O)NCCCN1CCN(c2ccc(F)cc2)CC1 | -36.8
